Measured values taken from PubChem BioAssay AID588726 (The Scripps Research Institute Molecular Screening Center, 2011).
Out of some 360,000 compounds screened, about 8,200 (2.3%) were called active. The sample holds actives, similar compounds and a random draw of the others, so the mix is not that of the screen. A number with no mark means an inactive call. No stated cut-off is given here; in the data, active means inhibition above about 27%; inactive means the rest.

What follows are compounds tested against Fructose-bisphosphate aldolase (Mycobacterium tuberculosis (strain ATCC 25618 / H37Rv)) (UniProt P9WQA3) (assay: Mtb FBA enzyme inhibitors, primary screen, biochemical, fluorescence, strain H37Rv (AID 588726;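 further: 0% = vehicle and 100% = reference inhibitor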)). Settings: purified M. tuberculosis FBA, fluorescence read-out, at 1 µM, stronger effect = higher value.
Fructose-bisphosphate aldolase (Mycobacterium tuberculosis (strain ATCC 25618 / H37Rv)), sequence (P9WQA3 whole entry, looked up): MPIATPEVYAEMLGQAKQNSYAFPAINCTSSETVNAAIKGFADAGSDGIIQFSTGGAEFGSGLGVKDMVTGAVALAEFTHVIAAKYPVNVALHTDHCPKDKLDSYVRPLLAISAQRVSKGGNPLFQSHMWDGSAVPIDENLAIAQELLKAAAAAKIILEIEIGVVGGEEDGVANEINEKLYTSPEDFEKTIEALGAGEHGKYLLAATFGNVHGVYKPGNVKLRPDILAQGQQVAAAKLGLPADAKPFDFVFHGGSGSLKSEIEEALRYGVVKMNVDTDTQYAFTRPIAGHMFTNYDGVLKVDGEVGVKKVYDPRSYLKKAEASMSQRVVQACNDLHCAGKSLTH
In the case of `O=C(Nc1ncc2c(n1)CC(c1ccco1)CC2=O)c1ccc(Cl)cc1` (centres undefined), the inhibition is reported as -1.48%.
`CCc1nc2c(OCCc3cccc(OC)c3)cccn2c1N(C)C(=O)c1ccc(C)cc1` showed an inhibition of 1.14%.
For `Cc1ccccc1Nc1c(-c2ccccc2)nc2ncccn12`, the inhibition was 2.19%.
With `COc1cccc2oc(CCc3ccccc3)cc(=O)c12` the inhibition was 33.4% (active).
`Cc1ccccc1OCC(=O)NNC(=O)c1ccc(-n2cncn2)c([N+](=O)[O-])c1` gave an inhibition of -1.97%.
With `COc1ccccc1N(C)S(=O)(=O)c1ccc(C(=O)NC2CCCCCC2)cc1` the inhibition was 2.13%.
`Cc1ccc(Cc2c(-c3ccc(C)cc3)nc3c4ccccc4ccn23)cc1` showed an inhibition of 4.37%.
`COc1ccc(N2CCN(C(=O)CSc3nnc4ncccn34)CC2)cc1` showed an inhibition of -2.52%.
Compound `CCCCC(CC(C)O)c1n[nH]c(=S)n1-c1ccccc1` (centres undefined) has an inhibition of 2%.
`CCOC(=O)c1cc2c(=O)n3ccccc3nc2n(CC(C)C)c1=NC(=O)c1c(-c2c(F)cccc2Cl)noc1C` was tested, and the inhibition was 13.1%.
For `Cc1ccccc1Cn1nc(C)c(NC(=O)C(F)(F)F)c1C`, the inhibition was -0.53%.
`Cc1ccc(S(=O)(=O)Nc2nc(N)n(-c3ccccc3)n2)cc1` showed an inhibition of -1.75%.
With `Cc1ccc(OCC(=O)Nc2ccccc2Sc2ccc(Cl)cc2)c([N+](=O)[O-])n1` the inhibition was -0.96%.
With `COC(=O)C1(CCSC)NC(c2ccc(OC)cc2OC)C2C(=O)N(c3cccc(C(C)=O)c3)C(=O)C21` (centres undefined) the inhibition was 1.37%.
In the case of `CCc1c(C)nc2cc(-c3cccs3)[nH]n2c1=O`, the inhibition is reported as 27.4% (active).
For `O=C(Nc1ccc(-c2nnc(-c3ccccc3)o2)cc1)C1CCCO1` (centres undefined), the inhibition was 61.2% (active).
`COc1cc(Cn2c3ccc(NC(=O)CC(C)c4ccccc4)cc3c(=O)n2C)ccc1F` (centres undefined) was tested, and the inhibition was 146% (active).
For `CN1CCN(c2ccc([N+](=O)[O-])c(Sc3nc4ccccc4[nH]3)c2)CC1`, the inhibition was -3.38%.
`COc1cc(C(=O)NC2CCN(C)CC2)ccc1Nc1ncc2c(n1)N(C1CCC(O)CC1)CCC(=O)N2C` (centres undefined) was tested, and the inhibition was 1.68%.
With `COc1ccc(C2CC(c3cccs3)=NN2c2nc(C)c(C(C)=O)s2)cc1OC` (centres undefined) the inhibition was 16.3%.
`O=C(Cc1ccc(Br)cc1)NCCN1CCOCC1` showed an inhibition of 1.41%.
Work on `O=C(CSc1nnc(-c2ccncc2)n1C1CCCCC1)Nc1ccccc1` yielded an inhibition of -1.22%.
`Cc1nc(-c2ccc(Cl)cc2)sc1C1(C)CC(c2ccc(Br)cc2)=NO1` (centres undefined) gave an inhibition of -1.45%.
`O=C1C(=O)N(c2ccccc2)C(c2ccccc2)C1c1ccccc1` (centres undefined) was tested, and the inhibition was 53% (active).
For `CCOC(=O)Cc1ncccc1C(=O)Nc1ccc(OC)cc1`, the inhibition was -0.27%.
For `CN(C)S(=O)(=O)c1ccc(NC(=O)N2CCOCC2)cc1`, the inhibition was 3.98%.
`CCOc1ccc(OCC)c(-c2c(=O)n(OCc3ccc(Cl)cc3)c3ccccc3[n+]2[O-])c1` was tested, and the inhibition was -1.68%.
`O=C(NNC(=O)c1cc(-c2ccccc2Cl)nc2ccccc12)c1csc(N2CCOCC2)n1` was tested, and the inhibition was 1.04%.
Compound `O=C(O)C1CCCCC1C(=O)N1CCN(S(=O)(=O)c2ccc(F)cc2)CC1` (centres undefined) has an inhibition of -1.39%.
With `CCCc1nc2oc3c(OCC)ncnc3c2c2c1COC(C)(C)C2` the inhibition was -1.08%.
Compound `CCSc1nc2sc3c(c2c(=O)n1-c1ccc(C)cc1)CCN(C)C3` has an inhibition of 0.45%.
`Cc1coc2cc3oc(=O)c(CCC(=O)O)c(C)c3cc12` gave an inhibition of 16.5%.
In the case of `COc1ccc(-c2ccc(C(=O)NCCN3CCOCC3)c3occc23)c(C)c1`, the inhibition is reported as 88.1% (active).
`Cc1cc(Cl)ccc1N1C(=O)CC(SCCC(=O)O)C1=O` (centres undefined) was tested, and the inhibition was 5.32%.
With `CCCn1c(=O)c(C(=O)Nc2cc(C)ccn2)c(O)c2ccccc21` the inhibition was 1.3%.
Compound `COc1cccc(NC(=O)COc2cc(C)cc3oc(=O)cc(C)c23)c1` has an inhibition of 7.86%.
Work on `O=C(COc1ccc2ccccc2c1)N1CCN(C(=O)c2cccs2)CC1` yielded an inhibition of -0.2%.
For `O=C(CCc1n[nH]c(=O)[nH]c1=O)N/N=C/c1ccc(Br)o1`, the inhibition was 4.62%.
`COc1ccccc1NC(=O)C(CC(=O)O)Cc1cc(C)cc(C)c1` (centres undefined) was tested, and the inhibition was -0.4%.
In the case of `COc1cccc(N2CC(NC(=O)c3ccc4ccccc4c3)CC2=O)c1` (centres undefined), the inhibition is reported as 1.83%.
`Cc1ccc2nnn(Cc3cccc(C(C)(C)C)c3O)c2c1` was tested, and the inhibition was -1.49%.
`OCCNc1nc2ccccc2n1-c1ncnc2sc3c(c12)CCC3` was tested, and the inhibition was 3.23%.
`CCCc1cc(=O)oc2c(C)c(OCC(=O)NCc3ccccn3)ccc12` showed an inhibition of 0.52%.
`Cc1ccc(C(=O)NC(=S)Nc2ccc3[nH]c(=O)[nH]c3c2)cc1C` gave an inhibition of 2.47%.
`CNC(=O)C[C@H]1C(=O)N(Cc2ccccc2)C[C@@H]1CSC` was tested, and the inhibition was 3.42%.
Compound `C=CCC(CC=C)(C(N)=O)c1ccccc1` has an inhibition of -1.04%.
With `O=C(Cn1cnc([N+](=O)[O-])n1)NCCc1ccccc1` the inhibition was 0.01%.
`Cc1cc(-c2ccccc2)n2nc(C)c(-c3ccccc3)c2n1` was tested, and the inhibition was 4.02%.
With `Fc1ccc(N2N=C(c3cccs3)CC2c2ccco2)c(F)c1` (centres undefined) the inhibition was 102% (active).
`CCN(CC)CCn1c(N)c(S(=O)(=O)c2ccccc2)c2nc3ccccc3nc21` was tested, and the inhibition was 73.8% (active).
In the case of `N#CC1(Nc2ccc(-c3ccc(Cl)cc3)cc2)CCCC1`, the inhibition is reported as -1.27%.
In the case of `CCC(C)n1[nH]c(=O)c2c(C)cc(C)nc21` (centres undefined), the inhibition is reported as 2.95%.
In the case of `Cc1ccc(-c2cn3cc(C)ccc3n2)cc1`, the inhibition is reported as 56% (active).
`COc1ccc2sc(-c3ccccc3OC)c(-c3ccc(OCCN4CCCC4)cc3)c2c1` showed an inhibition of 0.37%.
Work on `O=C(COc1ccc2c3c(c(=O)oc2c1)CCC3)NC1CCCCC1` yielded an inhibition of 14.8%.
With `CC(C)(C)C(=O)CN1C2=NCCN2c2ccccc21` the inhibition was -3.57%.
In the case of `CC1(C)Cc2c(C#N)c(SCc3nc4ccccc4[nH]3)nc(N3CCOCC3)c2CO1`, the inhibition is reported as 29.3% (active).
`Cc1ccc(S(=O)(=O)N2CCC(C(=O)OCC(=O)N3CC(=O)Nc4ccccc43)CC2)cc1` was tested, and the inhibition was -1.07%.
With `CCCCNC(=O)CCNC(=O)c1ccc(C(C)(C)C)cc1` the inhibition was -0.2%.
